Screens from PubChem.
CD11b adhes enh: enhancers of CD11b/CD18 adhesion to fibrinogen, primary screen, K562 cells, luminescence; Integrin beta-2 (Homo sapiens) + Integrin alpha-M (Homo sapiens), P05107+P11215; activation, % at 10 µM; ATPlite luminescence; 0.07% of 93,000 active;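 active = 10 µM primary screen giving 50% or more activity, confirmed by 40% or more on retest at that dose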
MRP1 act: H69AR viability gain despite doxorubicin, primary screen, MRP-1 activator project, H69AR cells, CellTiter-Glo; viability increase, % at 10 µM; 0.61% of 140,000 active; viability rescue; AID 799, 2007;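 active = viability gain under doxorubicin at or above a set limit, the compound median plus 3 SD, cut at about 4.7% in these data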;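 also: MRP-1 overexpressing cells given doxorubicin 25 µM after compound pretreatment; 18-22 h compound pretreatment then 72 h with doxorubicin before readout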
MRP resist rev: reversal of MRP1-mediated doxorubicin resistance, primary screen, H69AR cells, doxorubicin co-treatment; AID 602, 2007; H69AR cells + 2 uM doxorubicin, CellTiter-Glo, 72 h; differential viability (reversal), % at 10 µM; 0.04% of 85,000 active;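 active = viability drop by adding the cancer drug above about 55%, with treated viability meeting a 40% cutoff, limit read from the data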;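 also: larger differential means the compound sensitizes cells more to doxorubicin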
Phagocyt inh: inhibitors of macrophage phagocytosis, primary screen, imaging, J774A.1 cells, IgG beads | J774A.1 macrophage IgG-bead phagocytosis | inhibition, % at 5 µM | 0.07% of 110,000 active | AID 1029, 2008;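 active = inhibition above the mean of the plate negative controls plus 5 SD, cut at about 13% in these data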;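 also: phagocytic index as fraction of beads internalized from green versus red external bead signal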
Smad3 FoxH1 inh: Smad3/FoxH1 peptide binding inhibitors, primary screen, biochemical, TR-FRET; Mothers against decapentaplegic homolog 3 (Homo sapiens), P84022; TR-FRET Smad3/Dy647-FoxH1 peptide binding, europium anti-His; inhibition, % at 25 µM; 0.29% of 88,000 active; AID 630, 2007;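 active = compounds that reduce the energy-transfer binding signal between the protein and its labelled peptide by more than half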
Target sequence (P84022 whole entry, looked up): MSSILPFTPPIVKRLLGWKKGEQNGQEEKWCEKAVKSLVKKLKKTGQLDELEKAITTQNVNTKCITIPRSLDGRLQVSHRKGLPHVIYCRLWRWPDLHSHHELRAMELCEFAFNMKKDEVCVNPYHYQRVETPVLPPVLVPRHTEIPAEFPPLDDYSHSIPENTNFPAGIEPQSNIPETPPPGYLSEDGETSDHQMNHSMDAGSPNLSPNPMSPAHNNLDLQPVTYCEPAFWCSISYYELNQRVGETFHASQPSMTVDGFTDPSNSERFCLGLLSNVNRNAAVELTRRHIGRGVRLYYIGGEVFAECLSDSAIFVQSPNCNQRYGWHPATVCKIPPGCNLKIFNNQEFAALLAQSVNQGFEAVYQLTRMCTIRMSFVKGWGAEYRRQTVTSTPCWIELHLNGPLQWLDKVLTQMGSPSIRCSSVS
Mac1 fbg inh: inhibitors of CD11b/CD18 adhesion to fibrinogen, primary screen, K562 cells, luminescence | inhibition, % at 10 µM | Integrin beta-2 (Homo sapiens) + Integrin alpha-M (Homo sapiens), P05107+P11215 | ATPlite luminescence; Mn2+ added to activate the integrin | 0.54% of 93,000 active | AID 1497, 2009;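 active = primary inhibition of 50% or more at 10 µM, then 40% or more on retest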
A number is an active result; i = inactive; nt = not tested or not shown; [ ] = dose if it differs, or a comment. In the library only some 1.2% were active in any assay of this set; here they are far more common.

SMILES	CD11b adhes enh	MRP1 act	MRP resist rev	Phagocyt inh	Smad3 FoxH1 inh	Mac1 fbg inh
O=C1NC(=O)C2(COC3(CCCC3)OC2)S1	i	4.8	i	i	i	i
Cc1ccc(NC(=O)CCNC(=O)c2ccco2)cc1	nt	i	nt	i	nt	nt
Cc1c(NC(=O)CSc2ccc(Cl)cc2)cccc1-c1nc2ncccc2o1	i	6.2	nt	i	nt	i
CCN1C(=O)/C(=C/C=C2/Sc3ccc4ccccc4c3N2CCO)SC1=S	nt	i	nt	122.8[fluoresces]	nt	nt
Nn1c(SC/C=C/c2ccccc2)nnc1-c1ccco1	i	i	i	i	i	i
Nc1ccn([C@H]2O[C@@H](COP(=O)(O)O)[C@H](O)[C@H]2O)c(=O)n1	nt	nt	nt	nt	79	nt
Cn1c(SCCCC(=O)c2ccc(F)cc2)nnc1-c1ccncc1	i	i	i	i	i	i
COc1c(N)c2ccccc2[nH]c1=O	i	i	i	i	i	i
C=C(C)COc1ccc2c(c1)CC[C@@H]1[C@H]3C/C(=N/O)C(=O)[C@]3(C)CC[C@@H]21	nt	nt	nt	nt	i	nt
CCSc1nnc(NC(=O)c2c(-c3ccccc3Cl)noc2C)s1	i	i	i	i	i	i
Cc1cccc(NC(=S)N(C)C2(c3ccccc3Cl)CCCCC2=O)c1 (stereo unspecified)	i	i	nt	33.0[artifact]	nt	i
CC1=C(C(=O)OCc2ccccc2)C(c2ccc(Cl)cc2Cl)NC(=O)N1CCCC(=O)O (stereo unspecified)	nt	i	nt	nt	nt	nt
Nc1nc(N)c2[nH]cnc2n1 (tested in a mixture with another compound)	nt	nt	nt	nt	i	nt
Cc1onc(-c2ccccc2Cl)c1C(=O)Nc1nnc(-c2cccc([N+](=O)[O-])c2)s1	i	i	i	i	i	90
Cc1ccc(S(=O)(=O)c2c(C)nn(C(C)(C)C)c2OC(=O)c2ccc(Br)o2)cc1	i	i	i	i	i	54.2
Cc1c(Cl)cccc1NC(=O)CSc1nnc(CCNC(=O)OC(C)(C)C)o1	i	i	i	i	i	i
CCc1nccn1C(=O)c1cnn2c(C(F)F)cc(-c3ccccc3)nc12	i	i	nt	i	nt	i
COc1ccc(CC(=O)Nc2ccc3c(c2)CCC3)cc1OC	i	i	nt	i	nt	65.2
CC1(C)O[C@@H]2C[C@H]3[C@@H]4C[C@H](F)C5=CC(=O)CC[C@]5(C)[C@H]4[C@@H](O)C[C@]3(C)[C@]2(C(=O)CO)O1	nt	5.2	i	nt	i	nt
NCC[C@H](N)C(=O)O	nt	nt	nt	nt	i	nt
COc1ccc(OCc2nc3ccc(S(=O)(=O)Nc4ccccc4Cl)cc3[nH]2)cc1	i	6.0	nt	i	nt	i
O=C(CCc1ccc(S(=O)(=O)N2CCOCC2)cc1)Nc1nc(COc2ccccc2)cs1	i	i	nt	i	nt	87
O=c1cc(CF)[nH]c(=S)[nH]1	nt	nt	nt	nt	i	nt
Oc1cc(O)c2c(c1)O[C@@H](c1ccc(O)c(O)c1)[C@H](O[C@@]1(c3cc(O)c(O)c(O)c3)Oc3cc(O)cc(O)c3[C@H](O)[C@H]1O)C2	nt	nt	nt	nt	i	nt
O=C(NCCc1ccc(Cl)cc1)c1nnc(Cc2ccc(Cl)cc2)o1	nt	i	i	nt	i	nt
SMILES	CD11b adhes enh	MRP1 act	MRP resist rev	Phagocyt inh	Smad3 FoxH1 inh	Mac1 fbg inh
Cc1cc(N=Cc2c(CO)cnc(C)c2O)c(N=Cc2c(CO)cnc(C)c2O)cc1C.[Zn]	nt	nt	nt	nt	93	nt
NC1C2CN(c3nc4c(cc3F)c(=O)c(C(=O)O)cn4-c3ccc(F)cc3F)CC12 (stereo unspecified)	i	6.6	nt	i	nt	i
C[C@H](CCC(=O)O)[C@H]1CC[C@H]2[C@@H]3[C@@H](O)C[C@H]4C[C@@H](O)CC[C@]4(C)[C@H]3C[C@@H](O)[C@]12C	nt	nt	nt	nt	i	nt
O=C(COc1ccc(Cl)cc1)NCc1nnc(SCC(=O)NCc2ccc3c(c2)OCO3)o1	i	5.8	i	i	i	i
NC(=O)C1(N2CCCCC2)CCN(C(=O)c2cccn3c(=O)c4cc(Cl)ccc4nc23)CC1	i	5.6	i	i	i	i
CN1CCN(c2nc(-c3ccccn3)nc3ccccc23)CC1	i	i	68	nt	i	i
COc1ccccc1NS(=O)(=O)c1ccc(NC(=O)CCNC(=O)c2ccco2)cc1	68.5	i	i	i	i	i
Oc1cc(NCc2cccnc2)ccc1-c1nc2ccccc2o1	nt	5.0	i	i	i	nt
O=C(O)CNCCc1ccccc1	nt	nt	nt	nt	i	nt
O=C(O)[C@@H]1[C@H](C(=O)Nc2ccccc2)[C@@H]2C=C[C@H]1O2	nt	nt	nt	nt	i	nt
C[C@@]12C[C@H](O)[C@@H]3[C@H](CCC4=CC(=O)CC[C@]43C)[C@H]1CC[C@H]2c1csc(N)n1	nt	nt	nt	nt	i	nt
C=CCc1c(C)nc(-c2ccccc2)nc1N/N=C(\C)c1ccccc1	nt	5.5	nt	i	nt	nt
O=c1oc2c(O)c(O)cc3c(=O)oc4c(O)c(O)cc1c4c23	nt	i	i	nt	97.6	nt
CC(C)(N)CO[C@@H]1C[C@@H]2CC[C@@]1(C)C2(C)C	nt	nt	nt	nt	i	nt
COCCn1c(SCCCC(=O)c2ccc(Br)cc2)nnc1-c1ccncc1	i	i	i	i	i	68.8
Cc1cc(OCC(=O)Nc2ccncc2)c(C)cc1Br	i	i	i	i	i	98
Cc1ccc(S(=O)(=O)N2C(=S)SCC2(C)C)cc1	i	i	i	i	i	i
CC(CCc1ccccc1)NC(=O)c1nnc(Cc2ccc(Cl)cc2)o1 (stereo unspecified)	i	9.9	i	i	i	i
CCOC(=O)C(C(=O)Nc1nc2ccccc2s1)C1CCCCC1 (stereo unspecified)	nt	7.1	i	nt	i	nt
CCOC(=O)C1=C(CC)Nc2ccccc2N=C1NC(=O)Nc1ccc(Cl)c(Cl)c1	i	i	nt	i	nt	90.5
Cc1ccc(/C=C2\SC(=S)N(c3c(C)n(C)n(-c4ccccc4)c3=O)C2=O)cc1	nt	7.6	nt	nt	nt	nt
CC(CCc1ccccc1)NC(=O)CN1CCN(Cc2ccccc2)C1=O (stereo unspecified)	i	i	i	i	i	i
COc1ccccc1/C=C/C=N/n1c(C2CCCCC2)n[nH]c1=S	i	4.8	nt	i	nt	i
O=C(Cc1ccccc1)Nc1ccccc1Oc1ccccc1	nt	8.1	nt	i	nt	nt
CCOC(=O)c1ccc(NC2=CC(=O)C(=O)c3ccccc32)cc1	i	i	i	i	77.5	i
SMILES	CD11b adhes enh	MRP1 act	MRP resist rev	Phagocyt inh	Smad3 FoxH1 inh	Mac1 fbg inh
CCC1=NN(C(=O)c2ccc(Br)cc2)C(O)(c2ccc(C)cc2)C1 (stereo unspecified)	nt	i	nt	i	nt	nt
COC(=O)C1=C(C)N=C2SCCC(=O)N2C1c1ccc(C(=O)OC)cc1 (stereo unspecified)	i	i	i	i	i	i
Cc1c(N2C(=O)/C(=C/c3ccccc3)SC2=S)c(=O)n(-c2ccccc2)n1C	nt	8.0	nt	nt	nt	nt
COc1ccc(OC)c(NC(=O)c2cc3ccccc3o2)c1	i	i	i	i	i	i
CCC1SC2=NC(C)=C(C(=O)OCCOC)C(c3ccc(C(=O)OC)cc3)N2C1=O (stereo unspecified)	i	7.8	i	i	i	i
Cc1ncc(CO)c(/C=N/N=C/c2ccccc2O)c1O	i	i	nt	i	nt	i
C=C[C@]1(C)C[C@H](OC(=O)CO)[C@]2(C)C3C(=O)CC[C@]3(CC[C@H]2C)[C@H](C)[C@H]1O (stereo partly specified)	nt	nt	nt	nt	i	nt
